According to PubChem BioAssay (Tox21):
Inconclusive results are not listed. Activity calls are given as the source filed them. Unless noted, calls follow the shape of the dose curve; as a rule, active = well fitted curve in the direction sought with a large enough effect in the repeat runs; inconclusive = weak or mixed curves; inactive = no such curve, though single readings can be large; an effect the other way counts as inactive or inconclusive.

What was measured:
[1] = qHTS assay to identify small molecule antagonists of the estrogen receptor beta (ER-beta) signaling pathway - cell viability counter screen (AID 1259382);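 also: HEK293T cells carrying ER-beta-UAS-bla reporter stimulated with estradiol; series mostly up to about 92 µM; nearly all actives have a fitted effect of over 55% in size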
How it was run: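 ER-beta-UAS-bla HEK293T cells (2,000/well, 2% charcoal-stripped FBS) were pre-incubated 6 hr at 37C, then given compound plus 1nM final 17-beta-estradiol for 16 hr. Viability was read in the same wells by CellTiter-Glo luminescence after 30 min at room temperature.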

[2] = molecular target: Estrogen receptor (Homo sapiens) (UniProt P03372); test: qHTS assay to identify small molecule agonists of the estrogen receptor alpha (ER-alpha) signaling pathway in the presence of an antagonist (AID 1259383; calls by dose curve; also: top concentration of the series differs between compounds; nearly all actives have a fitted effect of over 15% in size)
How it was run: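 VM7Luc4E2 cells (endogenous full-length ER-alpha, 4×ERE-luciferase) were precultured 5 days in phenol red-free medium with 10% charcoal-stripped FBS, given 10.0nM ICI-182,780 (final), then treated with compounds at 15 concentrations for 22hr at 37C; luminescence read with ONE-Glo.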

[3] = qHTS assay to identify small molecule agonists or antagonists of the thyroid stimulating hormone receptor (TSHR) signaling pathway - wild type cell line counter screen (AID 1259384; calls by dose curve)
How it was run: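 Wild-type HEK293 cells were plated 18 h at 37 C/5% CO2, pin-dosed with compound plus Ro20-1724 medium, held 30 min at room temperature, then given cAMP-d2 and anti-cAMP-cryptate; fluorescence was read after 1 h. Fifteen concentrations, triplicate.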

[4] = molecular target: Thyrotropin receptor (Homo sapiens) (UniProt P16473); test: qHTS assay to identify small molecule antagonists of the thyroid stimulating hormone receptor (TSHR) signaling pathway (AID 1259385; calls by dose curve; also: nearly all actives have a fitted effect of over 20% in size)
How it was run: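 TSHR-HEK293 cells were plated and held 18 h at 37C/5% CO2, then given compound plus Ro20-1724 and stimulated with TSH at 1.5 ng/mL final. After 30 min at room temperature, cAMP was detected with cAMP-d2/anti-cAMP-cryptate (1 h) by fluorescence.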

[5] = qHTS assay to identify small molecule agonists of the estrogen receptor alpha (ER-alpha) signaling pathway in the presence of an antagonist - cell viability counter screen (AID 1259386);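 also: series mostly up to about 92 µM; cells exposed to compounds for 22 h at 37 °C before the viability read; nearly all actives have a fitted effect of over 30% in size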
How it was run: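 VM7Luc4E2 cells (endogenous full-length ER-alpha, 4×ERE-luciferase) were held 5 days in phenol red-free medium with 10% charcoal-stripped FBS, plated, then given 10.0nM ICI-182,780 and compounds at 15 concentrations for 22hr at 37C; viability read by CellTiter-Fluor fluorescence.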

[6] = molecular target: Progesterone receptor (Homo sapiens) (UniProt P06401); test: qHTS assay to identify small molecule agonists of the progesterone receptor (PR) signaling pathway (AID 1346784; calls by dose curve; also: nearly all actives have a fitted effect of over 30% in size)
How it was run: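 Reporter assay, GripTite PR-UAS-bla HEK 293T cells: 16 hr exposure to DMSO-dissolved compounds at 37C, 5% CO2, in steroid-depleted (2% charcoal-stripped FBS) medium; beta-lactamase measured by FRET fluorescence.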

[7] = molecular target: Progesterone receptor (Homo sapiens) (UniProt P06401); test: qHTS assay to identify small molecule antagonists of the progesterone receptor (PR) signaling pathway (AID 1346795; active = well fitted inhibition curve with a large enough effect in the signal ratio in the repeat runs, not every such curve was filed as active; the % refers to the signal ratio)
How it was run: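 Stimulus R5020 at 1 nM final; cells HEK293T PR-UAS-bla; medium with 2% charcoal-stripped FBS; compound exposure 16 hr at 37C, 5% CO2; detection by FRET beta-lactamase substrate, 2 hr, room temperature.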

[8] = qHTS assay to identify small molecule agonists of the progesterone receptor (PR) signaling pathway - cell viability counter screen (AID 1346799; calls by dose curve; also: nearly all actives have a fitted effect of over 45% in size)
How it was run: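 Multiplexed viability read: CellTiter-Glo luminescence, 30 min RT, following LiveBLAzer FRET measurement on PR-UAS-bla HEK293T cells exposed to compounds 16 hr.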

[9] = qHTS assay to identify small molecule antagonists of the TGF-beta/Smad signaling pathway - cell viability counter screen (AID 1346824); also: nearly all actives have a fitted effect of over 50% in size
How it was run: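 SBE-bla HEK 293T cells were plated overnight at 37 C, then given compounds in DMSO plus TGF-beta1 (added as 0.25 ng/mL solution) for 5 hr. After the bla read, CellTiter-Glo was added to the same wells and luminescence read after 30 min at room temperature.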

[10] = qHTS assay to identify small molecule agonists of the TGF-beta/Smad signaling pathway - cell viability counter screen (AID 1346829); also: top concentration of the series differs between compounds; nearly all actives have a fitted effect of over 45% in size
How it was run: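 Compound-treated SBE-bla HEK 293T cells (5 hr, 37 C) were assessed for viability with CellTiter-Glo in parallel with the reporter read.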

[11] = qHTS assay to identify small molecule agonists of the TGF-beta/Smad signaling pathway (AID 1346859; active = well fitted activation curve with a large enough effect in the signal ratio in the repeat runs, not every such curve was filed as active; the % refers to the signal ratio; also: series mostly up to about 77 µM)
How it was run: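 Screening used HEK 293T SBE-bla cells at 4,000/well. Test agents: 5 hr, 37 C. Detection: FRET substrate, 2 hr RT, then excitation 405 nm with emissions at 460 and 530 nm.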

[12] = molecular target: Thyrotropin-releasing hormone receptor (Homo sapiens) (UniProt P34981); test: qHTS assay to identify small molecule antagonists of the thyrotropin-releasing hormone receptor (TRHR) signaling pathway (AID 1346877; active = well fitted inhibition curve with a large enough effect in the repeat runs, not every such curve was filed as active; also: series mostly up to about 51 µM)
How it was run: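 TRHR-expressing HEK293 cells were seeded, cultured 18 h at 37 °C, then loaded with calcium dye for 2 h. Compounds were pre-incubated 5 min at room temperature before 1 nM TRH (final) was added, and kinetic fluorescence was recorded for 3 min.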

[13] = molecular target: Thyrotropin-releasing hormone receptor (Homo sapiens) (UniProt P34981); test: qHTS assay to identify small molecule agonists of the thyrotropin-releasing hormone receptor (TRHR) signaling pathway (AID 1346891; calls by dose curve; also: series mostly up to about 58 µM)
How it was run: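 Readout was intracellular calcium fluorescence in TRHR-Hek293 cells. Cells were incubated 18 h, dye-loaded 2 h at 37 °C, and treated with compound in agonist mode.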

[14] = Human pregnane X receptor (PXR) small molecule agonists, qHTS cell viability counter screen (AID 1346977); also: nearly all actives have a fitted effect of over 50% in size
How it was run: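 In each well, the PXR reporter HepG2 line was checked for viability: CellTiter-Fluor reagent added 23hr post-dosing, fluorescence read after 1hr incubation at 37C.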

[15] = Caspase-3/7 induction in HepG2 cells by small molecules, qHTS assay (AID 1346978); also: nearly all actives have a fitted effect of over 15% in size
How it was run: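 Wild-type HepG2 cells (2,000/well) were settled 5 h at 37 C, 5% CO2, then exposed to compounds in DMSO for 17 h. Caspase-3/7 activity was read by luminescence 30 min after adding Caspase-Glo 3/7 reagent at room temperature.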

[16] = Caspase-3/7 induction in CHO-K1 cells by small molecules, qHTS cell viability counter screen (AID 1346979); also: nearly all actives have a fitted effect of over 35% in size
How it was run: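 Following a 5hr settling period, CHO-K1 cells at 1,500 per well received DMSO-dissolved compounds. Cell viability was quantified 16hr later by CellTiter-Fluor fluorescence, measured after 1hr with reagent at 37C.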

[17] = Caspase-3/7 induction in CHO-K1 cells by small molecules, qHTS assay (AID 1346980); also: nearly all actives have a fitted effect of over 15% in size
How it was run: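 Wild-type cells were seeded at 1,500 per well and settled 5 hr at 37 C, 5% CO2, then exposed to DMSO-dissolved compounds for 17 hr. Caspase-Glo 3/7 reagent was added, and luminescence was read after 30min at room temperature.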

[18] = Caspase-3/7 induction in HepG2 cells by small molecules, qHTS cell viability counter screen (AID 1346981); also: series mostly up to about 92 µM; nearly all actives have a fitted effect of over 30% in size
How it was run: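 Wild-type HepG2 cells (2,000/well) were allowed to settle for 5 hr at 37 C, 5% CO2, then dosed with compounds in DMSO by pin transfer. After 16 hr at 37 C, CellTiter-Fluor was added and fluorescence read 1 hr later.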

[19] = molecular target: Nuclear receptor subfamily 1 group I member 2 (Homo sapiens) (UniProt O75469); test: Human pregnane X receptor (PXR) small molecule agonists, qHTS assay (AID 1346982); also: nearly all actives have a fitted effect of over 35% in size
How it was run: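 PXR-Luc HepG2 cells (CYP3A4 promoter-driven luciferase) were seeded in medium with 5% charcoal-stripped FBS, left 5 hr at 37 C, then exposed to compounds in DMSO for 24 hr. Luminescence was read after ONE-Glo addition.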

[20] = qHTS assay to identify small molecule antagonists of the progesterone receptor (PR) signaling pathway - cell viability counter screen (AID 1346798); also: series mostly up to about 92 µM; nearly all actives have a fitted effect of over 50% in size
How it was run: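 In the same plates used for the beta-lactamase readout, cell viability of compound- and R5020-treated PR-UAS-bla HEK293T cells (16 hr, 37C) was assessed by CellTiter-Glo luminescence.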
% is scaled to controls: 0 for no effect and ±100 for the full control effect.

Chain of Estrogen receptor (Homo sapiens) (P03372 whole entry, looked up): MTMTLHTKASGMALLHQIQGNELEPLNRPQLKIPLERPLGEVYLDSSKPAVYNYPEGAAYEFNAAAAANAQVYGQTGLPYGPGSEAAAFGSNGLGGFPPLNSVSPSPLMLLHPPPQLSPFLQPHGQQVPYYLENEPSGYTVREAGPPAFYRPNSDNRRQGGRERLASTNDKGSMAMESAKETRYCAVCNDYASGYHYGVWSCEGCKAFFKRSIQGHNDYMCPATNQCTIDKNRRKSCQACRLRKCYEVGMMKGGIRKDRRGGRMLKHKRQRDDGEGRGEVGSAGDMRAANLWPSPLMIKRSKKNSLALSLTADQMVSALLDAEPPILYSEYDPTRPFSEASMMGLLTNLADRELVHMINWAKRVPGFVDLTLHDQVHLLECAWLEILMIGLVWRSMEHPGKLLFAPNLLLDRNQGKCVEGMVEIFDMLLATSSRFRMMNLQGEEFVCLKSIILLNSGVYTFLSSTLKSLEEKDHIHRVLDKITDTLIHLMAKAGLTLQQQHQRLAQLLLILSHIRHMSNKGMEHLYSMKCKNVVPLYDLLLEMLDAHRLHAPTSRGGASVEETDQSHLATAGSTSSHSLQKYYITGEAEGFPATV
Chain of Nuclear receptor subfamily 1 group I member 2 (Homo sapiens) (O75469 whole entry, looked up): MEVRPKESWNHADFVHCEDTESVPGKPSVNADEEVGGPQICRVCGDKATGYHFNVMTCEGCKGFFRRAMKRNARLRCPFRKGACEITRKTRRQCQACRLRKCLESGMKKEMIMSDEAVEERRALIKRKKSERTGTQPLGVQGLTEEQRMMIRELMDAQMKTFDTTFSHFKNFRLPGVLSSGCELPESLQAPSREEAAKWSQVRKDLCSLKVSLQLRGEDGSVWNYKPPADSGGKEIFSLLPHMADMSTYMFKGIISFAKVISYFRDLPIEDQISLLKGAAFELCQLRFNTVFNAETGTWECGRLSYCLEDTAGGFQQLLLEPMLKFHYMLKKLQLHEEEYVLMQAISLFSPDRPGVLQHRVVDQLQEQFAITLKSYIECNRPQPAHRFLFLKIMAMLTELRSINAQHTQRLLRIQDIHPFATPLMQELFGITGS
Chain of Thyrotropin receptor (Homo sapiens) (P16473 whole entry, looked up): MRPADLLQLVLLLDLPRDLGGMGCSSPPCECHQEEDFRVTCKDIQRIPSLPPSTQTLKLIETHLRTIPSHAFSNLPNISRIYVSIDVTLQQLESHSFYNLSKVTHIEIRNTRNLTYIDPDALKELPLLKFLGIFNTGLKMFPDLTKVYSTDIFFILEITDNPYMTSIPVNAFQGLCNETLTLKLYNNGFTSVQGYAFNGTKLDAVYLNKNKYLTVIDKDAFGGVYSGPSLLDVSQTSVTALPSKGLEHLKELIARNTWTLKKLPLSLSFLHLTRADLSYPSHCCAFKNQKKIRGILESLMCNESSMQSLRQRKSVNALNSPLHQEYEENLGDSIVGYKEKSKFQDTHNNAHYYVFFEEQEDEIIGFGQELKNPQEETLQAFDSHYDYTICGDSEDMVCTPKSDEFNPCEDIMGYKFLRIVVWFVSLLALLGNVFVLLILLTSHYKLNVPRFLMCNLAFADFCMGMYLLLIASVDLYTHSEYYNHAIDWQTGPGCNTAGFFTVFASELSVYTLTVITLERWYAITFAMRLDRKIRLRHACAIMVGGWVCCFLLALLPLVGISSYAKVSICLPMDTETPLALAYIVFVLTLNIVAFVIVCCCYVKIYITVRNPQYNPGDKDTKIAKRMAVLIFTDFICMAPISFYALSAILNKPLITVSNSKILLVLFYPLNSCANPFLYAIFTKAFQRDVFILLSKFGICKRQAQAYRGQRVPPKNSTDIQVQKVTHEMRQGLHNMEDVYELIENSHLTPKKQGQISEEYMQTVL
Chain of Progesterone receptor (Homo sapiens) (P06401 whole entry, looked up): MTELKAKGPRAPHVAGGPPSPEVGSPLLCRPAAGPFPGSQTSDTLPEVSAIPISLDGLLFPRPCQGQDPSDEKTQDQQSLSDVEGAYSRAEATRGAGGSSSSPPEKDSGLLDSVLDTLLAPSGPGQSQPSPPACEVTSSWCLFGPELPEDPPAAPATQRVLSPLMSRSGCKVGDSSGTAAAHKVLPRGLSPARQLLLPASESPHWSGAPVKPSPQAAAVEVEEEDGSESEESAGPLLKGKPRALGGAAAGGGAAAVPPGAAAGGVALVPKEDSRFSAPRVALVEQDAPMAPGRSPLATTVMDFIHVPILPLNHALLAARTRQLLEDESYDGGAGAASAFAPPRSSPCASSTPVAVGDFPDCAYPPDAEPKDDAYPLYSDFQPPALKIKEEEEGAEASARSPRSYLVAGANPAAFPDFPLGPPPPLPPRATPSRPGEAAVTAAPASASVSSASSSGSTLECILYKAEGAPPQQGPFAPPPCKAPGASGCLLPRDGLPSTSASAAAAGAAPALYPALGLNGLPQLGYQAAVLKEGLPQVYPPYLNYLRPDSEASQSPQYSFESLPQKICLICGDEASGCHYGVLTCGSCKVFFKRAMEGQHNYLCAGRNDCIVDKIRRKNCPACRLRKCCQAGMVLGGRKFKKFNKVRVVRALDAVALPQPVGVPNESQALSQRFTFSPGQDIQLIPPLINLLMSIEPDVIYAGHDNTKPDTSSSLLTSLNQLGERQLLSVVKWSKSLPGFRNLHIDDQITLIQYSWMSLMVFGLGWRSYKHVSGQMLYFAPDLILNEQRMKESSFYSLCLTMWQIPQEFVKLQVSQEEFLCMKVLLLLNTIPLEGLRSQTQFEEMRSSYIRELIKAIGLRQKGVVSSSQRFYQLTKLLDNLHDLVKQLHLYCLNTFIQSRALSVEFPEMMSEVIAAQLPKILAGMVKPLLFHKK
Chain of Thyrotropin-releasing hormone receptor (Homo sapiens) (P34981 whole entry, looked up): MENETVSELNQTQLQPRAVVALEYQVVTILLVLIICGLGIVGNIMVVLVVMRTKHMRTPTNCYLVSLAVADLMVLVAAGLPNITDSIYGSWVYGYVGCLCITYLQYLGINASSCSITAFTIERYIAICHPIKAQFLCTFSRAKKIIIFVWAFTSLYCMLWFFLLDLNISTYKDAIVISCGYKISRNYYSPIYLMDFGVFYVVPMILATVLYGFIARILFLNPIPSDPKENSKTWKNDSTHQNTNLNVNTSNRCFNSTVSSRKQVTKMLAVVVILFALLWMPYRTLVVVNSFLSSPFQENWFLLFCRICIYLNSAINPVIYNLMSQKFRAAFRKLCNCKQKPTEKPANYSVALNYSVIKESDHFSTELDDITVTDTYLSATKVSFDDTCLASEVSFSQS

CC(CO)(CO)CO
inactive: outcome [1] | Potency [2] | outcome [3] | outcome [4] | outcome [5] | Potency [6] | Potency [7] | outcome [8] | outcome [9] | outcome [10] | outcome [11] | outcome [12] | outcome [13] | outcome [14] | outcome [15] | Potency [16] | outcome [17] | outcome [18] | Potency [19]

Cc1cc(-c2ccccc2)nnc1NCCN1CCOCC1
inactive: outcome [1] | Potency [2] | outcome [3] | outcome [4] | outcome [5] | Potency [6] | Potency [7] | outcome [20] | outcome [8] | outcome [9] | outcome [10] | outcome [11] | outcome [14] | outcome [15] | Potency [16] | outcome [17] | outcome [18] | Potency [19]

Cc1ccc(C(=O)O)cc1[N+](=O)[O-]
inactive: outcome [1] | Potency [2] | outcome [3] | outcome [4] | outcome [5] | Potency [6] | Potency [7] | outcome [20] | outcome [8] | outcome [9] | outcome [10] | outcome [11] | outcome [12] | outcome [13] | outcome [14] | outcome [15] | Potency [16] | outcome [17] | outcome [18] | Potency [19]

Fc1ccccc1
inactive: outcome [1] | Potency [2] | outcome [3] | outcome [4] | outcome [5] | Potency [6] | Potency [7] | outcome [8] | outcome [9] | outcome [10] | outcome [11] | outcome [12] | outcome [13] | outcome [14] | outcome [15] | Potency [16] | outcome [17] | outcome [18] | Potency [19]

CC(=O)Nc1ccc(OC(=O)c2ccccc2OC(C)=O)cc1
inactive: outcome [1] | Potency [2] | outcome [3] | outcome [4] | outcome [5] | Potency [6] | Potency [7] | outcome [20] | outcome [8] | outcome [9] | outcome [10] | outcome [11] | outcome [12] | outcome [13] | outcome [14] | outcome [15] | Potency [16] | outcome [17] | outcome [18] | Potency [19]

CC1=C(O)C(=O)C(C)O1 (configuration not stated)
inactive: outcome [1] | Potency [2] | outcome [3] | outcome [4] | outcome [5] | Potency [6] | Potency [7] | outcome [20] | outcome [8] | outcome [9] | outcome [10] | outcome [11] | outcome [12] | outcome [13] | outcome [14] | outcome [15] | Potency [16] | outcome [17] | outcome [18] | Potency [19]

CC(C)(CO)C(O)C(=O)NCCCO (configuration not stated)
inactive: outcome [1] | Potency [2] | outcome [3] | outcome [4] | outcome [5] | Potency [6] | Potency [7] | outcome [20] | outcome [8] | outcome [9] | outcome [10] | outcome [11] | outcome [14] | outcome [15] | Potency [16] | outcome [17] | outcome [18] | Potency [19]

CC1(C)Oc2ccc(C#N)cc2[C@@H](N2CCCC2=O)[C@@H]1O
inactive: outcome [1] | Potency [2] | outcome [3] | outcome [4] | outcome [5] | Potency [6] | Potency [7] | outcome [20] | outcome [8] | outcome [9] | outcome [10] | outcome [11] | outcome [14] | outcome [15] | Potency [16] | outcome [17] | outcome [18] | Potency [19]

CCCCOCC(C)O (configuration not stated)
inactive: outcome [1] | Potency [2] | outcome [3] | outcome [4] | outcome [5] | Potency [6] | Potency [7] | outcome [20] | outcome [8] | outcome [9] | outcome [10] | outcome [12] | outcome [13] | outcome [14] | outcome [15] | Potency [16] | outcome [17] | outcome [18] | Potency [19]

CN1C[C@@H]2C[C@H]1CN2c1cc2c(cc1F)c(=O)c(C(=O)O)cn2C1CC1
inactive: activity change, negative = cytotoxicity [1] 7% [at 19 µM] | activation [2] 0.617% [at 19 µM] | cAMP activity change [3] -2.22% [at 18.9 µM] | activity change, negative = inhibition [4] -7.57% [at 19 µM] | activity change, negative = cytotoxicity [5] -0.242% [at 19 µM] | activation [6] 6.66% [at 19 µM] | activity change, negative = inhibition [7] 14.1% [at 18.9 µM] | activity change, negative = cytotoxicity [8] 18.9% [at 19 µM] | viability change, negative = cytotoxic [9] 1.45% [at 15.8 µM] | activity change, negative = cytotoxicity [10] 2.12% [at 15.8 µM] | activation [11] 0.101% [at 15.8 µM] | activity, negative = inhibition [12] 1.83% [at 10.5 µM] | activation [13] -1.22% [at 11.8 µM] | activity change, negative = cytotoxicity [14] -0.63% [at 19 µM] | caspase activation [15] -0.0526% [at 19 µM] | activity change, negative = cytotoxicity [16] -0.0368% [at 19 µM] | caspase-3/7 activation [17] -1.08% [at 19 µM] | activity change, negative = cytotoxicity [18] -1.05% [at 19 µM] | activation [19] -18.6% [at 19 µM]

CC(=O)CCC1=C(C)CCCC1(C)C
inactive: outcome [1] | Potency [2] | outcome [3] | outcome [4] | outcome [5] | Potency [6] | outcome [20] | outcome [8] | outcome [9] | outcome [10] | outcome [11] | outcome [12] | outcome [13] | outcome [14] | outcome [15] | Potency [16] | outcome [17] | Potency [19]

CC/C(C)=N\O[Si](C)(O/N=C(\C)CC)O/N=C(\C)CC
inactive: outcome [1] | Potency [2] | outcome [3] | outcome [4] | outcome [5] | Potency [6] | outcome [20] | outcome [8] | outcome [9] | outcome [10] | outcome [11] | outcome [14] | outcome [15] | Potency [16] | outcome [17] | Potency [19]

NCCOCCN
inactive: outcome [1] | Potency [2] | outcome [3] | outcome [4] | outcome [5] | Potency [6] | Potency [7] | outcome [8] | outcome [9] | outcome [10] | outcome [12] | outcome [13] | outcome [14] | outcome [15] | Potency [16] | outcome [17] | outcome [18] | Potency [19]
